Measurements published in PubChem BioAssay AID504558 (Broad Institute, 2011).
About 2,400 (0.69%) of roughly 350,000 compounds were called active. This is one part of a sample in which actives are shown more often than they occur. Cut-off read from the data, not from the text of the source: active = inhibition above about 41%; inconclusive = no clear call, values can overlap the other calls; inactive = below that.

Assay: EBV LMP1-driven NF-kappaB luciferase reporter inhibitors, primary screen, cell-based, luminescence, single point (AID 504558);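 note: 0% = neutral control wells and 100% = reference inhibitor control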
Conditions: LMP1-induced NF-kappaB luciferase reporter cells, at 12.5 µM, active compounds read high

inhibition, active:
COc1ccc(NC(=O)/C(Cl)=C(/Cl)S(=O)Cc2ccc(C)cc2)cn1 (stereo not given) 94.5%
Cc1ccc(C(=O)Nc2sc(Cc3ccc4c(c3)OCO4)c(C)c2C(N)=O)cc1 81%
Cc1nnc(N/N=C/c2ccccn2)[nH]c1=O 60.6%
C=CC(=O)OCCOCCOCCOCCOC(=O)C=C 83.3%
Cc1ccc(-c2cc(C(=O)N/N=C/C=C/c3ccco3)c3ccccc3n2)cc1C 60.7%
O=C(OC12CC3CC(CC(C3)C1)C2)c1ccc(NCc2cc(O)ccc2O)cc1 44.1%
O=C(C[n+]1ccccc1)N/N=C/c1ccc(O)cc1 45.7%
CCCCCCCCCCOC(=O)C[N+](C)(C)CC1CCCCC1O (stereo not given) 51%
CCc1nnc(NC(=O)c2cc(S(=O)(=O)N3CCN(CC)CC3)ccc2Cl)s1 68.4%
Cc1ccnc(NC(=O)Cn2ccc([N+](=O)[O-])n2)c1 53.9%
O=C(NCc1ccccc1Cl)C1CCCN1S(=O)(=O)c1ccc(F)cc1 (stereo not given) 45.2%
CN(c1ccc2nc3ccccc3c(=O)n2n1)C1CCCCC1 76%
CCOC(=O)/C(=C\c1ccc([N+](=O)[O-])cc1)C(=O)c1cc(C(C)=O)c(Nc2ccccc2)s1 55.7%
Cc1ccsc1C(=O)OCC(=O)c1cc(C)n(CC2CCCO2)c1C (stereo not given) 63.2%
CN(CCO)c1ccc(/C=N/Nc2nncc3ccccc23)cc1 45.7%
CCC(C)Cn1c(O)cc2nn(-c3nc4ccccc4s3)c(=O)c-2c1C (stereo not given) 51.8%
CCOc1ccc(-c2cc(C(=O)N/N=C/c3ccc(O)cc3)c3ccccc3n2)cc1 58.2%
O=C(O)c1ccc(N/N=C/c2ccc3ncccc3c2)cc1 44.3%

inhibition, inactive:
CCN(CC)C(=O)C1=C(C)N(Cc2ccc(OC)cc2)C(=O)C(CC(=O)NCc2ccco2)C1 (stereo not given) -5.75%
NC(N)=Nc1nc(-c2ccccc2)c2cc(Cl)ccc2n1 -32.8%
C#CCN(C[C@@H]1[C@@H](OC(=O)NC2CC2)[C@@H](OC(=O)NC2CC2)Cn2c(=O)ccc(=O)n21)S(=O)(=O)c1ccc(C)cc1 4.07%
CCCCCCN1C[C@H](O)[C@@H](n2cc(C3CC3)nn2)C[C@@H]1c1ccc(Cl)cc1 -2.06%
Cc1cccc(Nc2nc(NCCO)nc(N3CCCC3)n2)c1 7.29%
CC1CC(NC(=S)N(C)C)CC(C)(C)C1 (stereo not given) -2.42%
COc1ccc(NC(=O)N(C)C[C@H]2Oc3ncc(C#C[C@@H](C)O)cc3C(=O)N([C@H](C)CO)C[C@H]2C)cc1 3.12%
CN1OC[C@@H]2CN(C(=O)c3ccc(-c4ccccc4)cc3)[C@H](c3ccc(-c4cccc(F)c4)cc3)C[C@@H]21 -3.6%
COc1cccc(OC)c1C(=O)N1CCN(Cc2ccccc2F)CC1 2.93%
S=C(NCC1CCCO1)N1CCN(c2ccc(Cl)c(Cl)c2)CC1 (stereo not given) 10%
Cc1cccc(N(C(=O)Cn2nnc(-c3ccc(C)o3)n2)C(C(=O)NC2CCCC2)c2ccncc2)c1 (stereo not given) 9.95%
CCC(=O)c1ccc(OCC(O)CN2CCN(c3cccc(C(F)(F)F)c3)CC2)cc1 (stereo not given) 1.92%
CC1=C(C(=O)N(C)C)CC(CC(=O)NCCN2CCOCC2)C(=O)N1Cc1ccccc1 (stereo not given) -6.42%
O=C(N/N=C/c1ccccn1)c1cccc(NC(=O)c2ccc(Cl)cc2)c1 -0.655%
Cc1cccc(NC(=O)/C=C/c2ccc3c(c2)OCO3)n1 -23.8%
CN1OC[C@@H]2CN(S(=O)(=O)c3cccc(C(F)(F)F)c3)[C@H](c3ccc(-c4cc5ccccc5o4)cc3)C[C@@H]21 23.8%
Cc1ccc(NC(=O)c2cccc(S(=O)(=O)N3CCCc4ccccc43)c2)nc1 16.9%
CCN(CC)C(=O)C1=C(C)N(Cc2ccc(C(C)(C)C)cc2)C(=O)C(CC(=O)NCc2cccc3ccccc23)C1 (stereo not given) -0.881%
Cc1noc(C)c1S(=O)(=O)N(C)C[C@H]1OCCCC[C@@H](C)Oc2ccc(NC(=O)CCCN(C)C)cc2C(=O)N([C@H](C)CO)C[C@@H]1C -4.38%
Cc1ccc2cccc([N+](=O)[O-])c2n1 7.19%
O=C(O)c1cc([N+](=O)[O-])c(Nc2cccc3ccccc23)c([N+](=O)[O-])c1 1%
Cc1ccc(C(=O)NNC2=Nc3cc([N+](=O)[O-])ccc3OC2)cc1 -21.3%
O[C@@H]1C[C@H](c2ccccc2)N(Cc2cccs2)C[C@H]1n1cc(C2CC2)nn1 -8.56%
COc1cccc(-n2c(=S)[nH]c3c(oc4ccccc43)c2=O)c1 -10.2%
CC1(C)OC(=O)C2=C(CC(c3ccccc3)OC2CCc2ccccc2)O1 (stereo not given) 3.89%
COc1ccc(CCNC(=O)CN(c2ccccc2)S(=O)(=O)c2ccccc2)cc1 -10.2%
O=C(NCc1ccccc1CN1CCCC1)C1CCN(S(=O)(=O)c2ccc(Cl)cc2)CC1 -3.5%
CCCCN1C(=O)C(CC(=O)NC(c2ccccc2)c2ccccc2)CC(C(=O)N2CCOCC2)=C1C (stereo not given) -3.52%
CC1CCCC(NC(=O)COC(=O)c2ccccc2C(=O)N(C)C2CCCCC2)C1C (stereo not given) -11.2%
CC(=O)c1ccc(S(=O)(=O)N2CCN(C(=O)/C=C/c3ccc4ccccc4n3)CC2)cc1 -1.62%
Cc1csc(SCC(=O)Nc2ccc(C)c(S(=O)(=O)N(C)C)c2)n1 -5.08%
CCOC(=O)C1CCN(C(=O)CC2C(=O)N(Cc3ccccc3)C(C)c3nc4ccccc4n32)CC1 (stereo not given) 14.1%
O=C(COC(=O)/C=C/c1ccc(Cl)cc1)NC1CCS(=O)(=O)C1 (stereo not given) -1.97%
Oc1ccccc1N1CCN(C(=S)NCc2ccccc2)CC1 0.986%
COc1cccc(CNc2nc(C(F)(F)F)nc3ccccc23)c1 -0.361%
Cc1ccc(Cc2c(-c3ccc(C)cc3)nc3c4ccccc4ccn23)cc1 -19.4%
CCc1c(N=O)c(-c2ccccc2)n(O)[n+]1[O-] -1.78%
COc1ccc(C(=O)N/N=C(\C)CC(=O)Nc2ccc(Cl)cn2)cc1 -1.25%
Cc1nonc1C(=O)N/N=C/c1ccc(O)cc1 -10.7%
CCN(CC)C(=O)C1=C(C)N(Cc2ccc(F)cc2)C(=O)C(CC(=O)NC2CCCC2)C1 (stereo not given) 5.32%
CC1CCN(c2ccc3c(c2)S(=O)(=O)c2cc(C(=O)O)ccc2C3=O)CC1 -11.1%
Cc1ccc(-c2cc(N)on2)cc1 -11.1%
CCOc1ccc(S(=O)(=O)N2CCN(C(=S)NCC3CCCO3)CC2)cc1 (stereo not given) -0.069%
COC(=O)c1ccc(NCc2cc(O)ccc2O)cc1 -94.1%
CC(=NNC(N)=O)C1CC2CCC1CC2 (stereo not given) 4.52%
Cc1cccc(NC(=O)C2CCCN2S(=O)(=O)c2ccc(F)cc2)c1C (stereo not given) -1.63%
COc1ccc(C(=O)OCC(=O)c2cc(C)n(CC3CCCO3)c2C)cc1[N+](=O)[O-] (stereo not given) 12.7%
COc1ccc(-c2cnc3c(c2)C(=O)N([C@H](C)CO)C[C@@H](C)[C@H](CN(C)Cc2ccccc2)O3)cc1 -7.99%
COc1ccc(Cn2c(=O)oc3ccccc32)cc1 -3.08%
O=C1CC[C@@H](C(=O)N2CSC[C@@H]2C(=O)Nc2ccc(C(F)(F)F)cc2)N1 -8.12%
CN(C)CCCN(C(=O)c1ccc(S(=O)(=O)N2CCCc3ccccc32)cc1)c1nc2ccc(F)cc2s1 -4.71%
COC(=O)[C@H]1C[C@H](OC(=O)NCc2ccccc2)[C@@]2(O)CN(S(=O)(=O)c3ccc(C)cc3)CC2[C@H]1C(=O)OC (stereo not given in full) -13.5%
Cc1cc2cc3n(c2nn1)N=C(Cl)CC3 3.98%
CCOc1ccc(NC(=O)c2cc(C)nc3ccccc23)cc1 -0.28%
Cc1cccc(NC(=O)c2nc(S(=O)(=O)Cc3ccccc3)ncc2Cl)c1 19.5%
O=C(Nc1ccc(Cl)cn1)c1ccccc1-c1ccccc1 3.03%
O=C(c1ccc(N2CCCC2=O)cc1)N1CCN(c2ccc(C(F)(F)F)cc2[N+](=O)[O-])CC1 5.85%
CC(C)=CCc1c(O)c(CC=C(C)C)c2occ(-c3ccc(O)cc3)c(=O)c2c1O -4.63%
OC(COc1ccc2c(c1)CCC2)CN1CCN(c2cccc(Cl)c2)CC1 (stereo not given) -1.09%
O=C(CCc1ccc(O)cc1)NN=Cc1cc(Br)ccc1O 6.93%
Brc1ccc2ncnc(NCc3cccnc3)c2c1 27.2%
C=CCN1CCN(c2ccncc2S(=O)(=O)N2CCN(C)CC2)CC1 -2.07%
Cc1ccc(-c2nnn(CC(=O)N(CCO)C(C(=O)NC(C)(C)C)c3ccncc3)n2)cc1 (stereo not given) -24.9%
COc1cccc(NC(=O)Nc2ccc(F)cc2)c1 -3.33%
COc1cc2ccc(C(C)=O)c(O)c2cc1OC 3.32%
COc1cnc(-c2ccccn2)nc1Oc1ccc(C(C)(C)C)cc1 -4.07%
CC1=C(C(=O)N2CCOCC2)CC(CC(=O)NCCN2CCOCC2)C(=O)N1CCC1=CCCCC1 (stereo not given) 6.89%
CC(OC(=O)c1cccc(S(=O)(=O)N2CCOCC2)c1)C(=O)NCC1CCCCC1 (stereo not given) -1.25%
Cc1cc(C)c2cc(C#N)c(N3CCNCC3)nc2c1 -5.81%
C/C(=N/Nc1nc(-c2ccccc2)c(CC(=O)O)s1)c1ccccc1 -38.4%
Cc1cccc(C)c1NC(=O)CNC(=O)c1ccc(N2CCOCC2)c([N+](=O)[O-])c1 -0.676%
CCc1cc(-c2nnn(CCC3COCCO3)c2CC)ccc1-c1cn(Cc2ccc3ccccc3c2)nn1 (stereo not given) 0.755%
